# KCNQ2 block: inhibitors of rat KCNQ2 potassium channel. AID 2156. B-score at 10 µM. hit rate 1.1% among 310,000. O88943. CHO-K1 KCNQ2, FluxOR thallium flux, 20 min; hits give low values;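 active means fluorescence ratio B-score at most minus 3 library SDs, with starting brightness B-score within 2 library SDs, cut at about -5.5 in these data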
# KCNQ2 enhance: potentiators of rat KCNQ2 potassium channel. O88943. CHO-K1 KCNQ2, FluxOR thallium flux fluorescence; hits give high values. B-score at 10 µM. hit rate 0.54% among 310,000. AID 2239;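 active means fluorescence ratio B-score at least 3 SD of library B-scores, with initial fluorescence B-score within 3 of them, cut at about 5.3 in these data; same plate scores as AID 2156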;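 further: B-score of peak minus minimum over baseline fluorescence ratio after K+ and Tl+ stimulus; positive B-score means potentiation of KCNQ2 with more thallium influx and brighter signal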
# * hit, by the source's call; i = inactive; / = no result given. Sampled rows, rich in hits. Any-hit rate of the full collection: about 1.6%.
SMILES,KCNQ2 block,KCNQ2 enhance
O=C(Nc1cccc(/C=C/c2ccccn2)c1)c1ccc(-n2cncn2)c([N+](=O)[O-])c1,i,/
CCCC1S/C(=N/N=C/c2ccc(OC)cc2)N(Cc2ccccc2)C1=O (configuration not stated),-6.15*,-6.15
Cc1sc2nc(CSc3ccccc3)nc(N3CCC(C(N)=O)CC3)c2c1C,i,1.45
COc1ccc(CCNC(=O)Cc2ccc(OCc3ccccc3)c(OC)c2[N+](=O)[O-])cc1OCc1ccccc1,-7.67*,-7.67
OC1c2cc(Br)ccc2N=C2CCCN21 (configuration not stated),-7.7*,-7.7
COc1ccc(/C=C(/C(=O)Nc2ccccc2C(=O)NC(C)C)c2ccccc2)cc1,-7.9*,-7.9
COC(=O)c1ccc(NC(=S)NC2CCCCC2)cc1,i,/
O=C(N/N=C/c1ccc(Br)cc1)c1ccc(Br)o1,i,0.68
CC(=O)C1=C(C)NC(SCC(N)=O)=C(C#N)C1CC(C)C (configuration not stated),i,/
CC1CCN(c2c(NCC3CCC(C(=O)NCCCc4ccccc4)CC3)c(=O)c2=O)CC1 (configuration not stated),i,0.12
Cc1cccc(C(C(=O)NC2CCCCC2)N(Cc2cccnc2)C(=O)c2csnn2)c1 (configuration not stated),i,0.01
Cc1cc(=O)oc2cc(NC(=O)C(CCCN=C(N)N)NC(=O)OCc3ccccc3)ccc12 (configuration not stated),i,/
Cc1cccc(-c2nc(CS(=O)CC(=O)NCCc3ccc(Cl)cc3)c(C)o2)c1 (configuration not stated),i,/
COc1ccc(C(=O)C2CCCN(C(=O)c3ccoc3C)C2)cc1F (configuration not stated),i,1.51
CC(=O)NC(Cc1cccc(C)c1)C(=O)NC1CCN(C(=O)NCc2ccccc2)CC1 (configuration not stated),i,/
CC(OC(=O)c1cccc(S(=O)(=O)N2CCCC2)c1)C(=O)NC1CCCCC1C (configuration not stated),i,0.98
COc1ccc(C)cc1NC(=O)C(OC(=O)CNC(=O)c1ccc(Br)cc1)c1ccccc1 (configuration not stated),i,/
Cc1cc(NC(=O)COC(=O)[C@H](Cc2c[nH]c3ccccc23)NC(=O)c2ccc(F)cc2)no1,-7.2*,-7.2
COc1ccc(C)cc1S(=O)(=O)N(C)CC(=O)NCc1ccccn1,i,1.37
Cc1ccc(CNC(=O)C2CCC(=O)N(Cc3ccccc3F)C2)s1 (configuration not stated),i,0.73
CC1CCN(C(=O)CSc2ccc(-c3cccnc3)nn2)CC1,i,/
COc1ccc2[nH]c3c(c2c1)CCN1C(=O)N([C@@H](C)C(=O)NCc2ccc(C)cc2)C(=O)[C@]31C,i,0.11
CCc1cccc(OCC(=O)Nc2ccccc2N2CCCC2)c1,i,/
NNc1nc2c(F)cccc2s1,i,/
CCOC(=O)c1c(N2C(=O)C3C4C=CC(C4)C3C2=O)sc2c1CCC(C)C2 (configuration not stated),i,6.67*
SMILES,KCNQ2 block,KCNQ2 enhance
Cc1ccc(-c2nc3ccccc3c(C(=O)NCc3cccs3)c2C)cc1,-6.58*,-6.58
CCC1Oc2ccccc2N(CC(=O)NC2CCCCC2C)C1=O (configuration not stated),i,/
COc1cc2[nH]c3c(=O)n(N)c(=O)[nH]c3c2cc1OC,i,/
CCc1ccc2c(c1)c(N=NC1=NC(=O)CS1)c(O)n2C,i,5.85*
COc1ccc(N2CCc3c(C)nc4c(OC)cccc4c32)cc1,i,1.09
Cc1ccccc1-c1nc2cc(NC(=O)C3CC3)ccc2o1,i,0.01
CCc1nc(N2CCCCC2C(=O)O)c2oc3ccccc3c2n1 (configuration not stated),i,1.44
Cc1ccc2c(Cl)cc(Cl)c(OCC(=O)NC(C)(C)C)c2n1,-7.05*,-7.05
Cc1cc(C)n2nc(NCc3cccc(Br)c3)nc2n1,-6.69*,-6.69
Cc1ccc2c(c1)c1c3n2CCN(C(=O)CN2CCN(C)CC2)C3CCC1 (configuration not stated),i,/
O=C(COc1ccccc1)NNC(=O)COc1ccc([N+](=O)[O-])cc1,i,1.16
Cc1ccc(S(=O)(=O)/N=C/c2c(O)ccc3ccccc23)cc1,i,/
CN(CC(=O)Nc1ccc(Cl)cc1)C(=O)c1cc(-c2cccs2)nn1-c1ccccc1,-7.63*,-7.63
Cc1ccc2oc(-c3cc(NC(=O)c4ncn[nH]4)ccc3O)nc2c1,i,0.38
O=c1c2ccccc2nc(-c2ccco2)n1Cc1ccccc1,i,/
O=C(CN1C(=O)S/C(=C\c2ccccc2F)C1=O)NC1C=CS(=O)(=O)C1 (configuration not stated),i,/
O=C(COc1ccc(Br)cc1)N1CCOCC1,i,/
Cc1cccc(C(=O)N[C@H](C(=O)NCCc2ccc(S(N)(=O)=O)cc2)C(C)C)c1,i,/
O=C(NCC(=O)N(Cc1ccccc1)C(C(=O)NCC1CCCO1)c1ccccc1)c1cccs1 (configuration not stated),-5.57*,-5.57
COCCn1cnc2c1c(=O)n(CC(=O)NC(=O)NC(C)(C)C)c(=O)n2Cc1ccccc1,i,/
N#Cc1ccc(Oc2ncccn2)cc1,i,1.73
O=C(NNC(=O)c1ccc2ncccc2c1)c1ccc(Cl)cc1,i,8.05*
COc1ccc(-c2cc(C(F)(F)F)nc(N3CCN(Cc4ccccc4)CC3)n2)cc1OC,-5.6*,-5.6
Cc1ccccc1Nc1ccc([N+](=O)[O-])cn1,i,0.83
Cc1ccc(NC(=O)c2sc3nc(C)nc(N4CCN(c5ccccn5)CC4)c3c2C)c(C)c1,i,/
SMILES,KCNQ2 block,KCNQ2 enhance
COc1ccc(CCNC(=O)CSc2nnc3ccc(-c4cccnc4)nn23)cc1OC,i,0.64
COc1ccc(OCC(=O)N2CCc3ccccc3C2)cc1,i,/
Oc1c(Br)cc(/C=N/Nc2ccc(Cl)nn2)cc1Br,i,2.64
Cc1cc2cc(C(c3nnnn3CC3CCCO3)N3CCCc4ccccc43)c(=O)[nH]c2cc1C (configuration not stated),i,0.15
Cc1cc(SCC(=O)c2cccs2)n2nc(C)c(-c3ccccc3)c2n1,i,5.99*
CCN(c1cccc(C)c1)S(=O)(=O)c1csc(C(N)=O)c1,i,/
COc1ccc(CCNC(=O)C2Cc3ccccc3C(=O)O2)cc1 (configuration not stated),i,/
COc1cc(Br)c(/C=C/c2ccc3cccc(O)c3n2)cc1OC,i,0.09
COc1cccc(NC(=O)NCCCCc2ccccc2)c1,i,2.61
CNC(=O)c1ccc(-c2sc3nc(N4CCOCC4)c4c(c3c2N)CC(C)(C)OC4)o1,i,0.03
Cc1cc(C)c2nc(NC(=O)CN3C(=O)NC4(CCCC4)C3=O)sc2c1,i,2.39
CC(C)(C)N/C=C(\C#N)S(=O)(=O)c1ccc(Br)cc1,i,0.37
COc1ccc(S(=O)(=O)N2CCC(C(=O)Nc3ccccc3N3CCCCC3)CC2)cc1OC,i,0.13
O=C(COc1cccc(Cl)c1)Nc1ccccc1N1CCCCC1,i,/
CCC1=NN(C(=O)COc2ccccc2)C(O)(c2ccc(Br)cc2)C1 (configuration not stated),-5.99*,-5.99
CC1=NN(c2ccccc2)C(=O)/C1=C/c1ccc(-c2ccc(C)c(C(=O)O)c2)o1,i,6.84*
O=C(Nc1ccc(Cl)c(Cl)c1)Nc1ccccc1O,i,10.8*
Cc1ccc(CN2CC(C(=O)Nc3ncccc3C)CC2=O)cc1 (configuration not stated),i,0.26
